Hit rate of the full screen: of about 360,000 compounds, about 17,000 (4.7%) were called active. About 5% were inconclusive and are not listed. The entries come from a sample that favours actives as a whole. Values without a mark were called inactive. No stated cut-off is given here; in the data, active means activity change below about -50%; inconclusive means mostly about -30% to -49%; inactive means weaker than that.
On the % scale 0 is the no-effect control and ±100 the full control effect.

The experiment can be described thus: qHTS for Inhibitors of Inflammasome Signaling: IL-1-beta AlphaLISA Primary Screen. To be noted: THP-1 LPS/ATP IL-1B secretion, 16 h; at 57.5 µM, active compounds read low. The method, boiled down:
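THP-1 cells pretreated 1 hr with compounds (up to 57.5 uM final), then stimulated with LPS (250 ng/mL final) plus ATP (1.25 mM final); secreted IL-1B measured by AlphaLISA after 16 hr, decreased signal indicating inhibition.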
In general terms: qHTS replaces the single test concentration by a dilution series.
In the case of `COc1cc(C(=S)N2CCOCC2)cc(OC)c1OC(=O)c1cc([N+](=O)[O-])cc([N+](=O)[O-])c1`, the activity change was 22%.
For the molecule `Oc1c(CN2CCOCC2)ccc(CN2CCOCC2)c1O`, the activity change was 14.4%.
Regarding `CNC(=O)C[C@H]1C(=O)N(Cc2ccccc2)C[C@@H]1CSC`, the activity change is -8.27%.
Turning to `COc1cc(NC(=O)Nc2ccc(C)cc2)cc([N+](=O)[O-])c1`, the activity change is -21%.
For the molecule `CN(C)c1ccc(S(=O)(=O)NCC(=O)NCC2CCCCC2)cc1[N+](=O)[O-]`, the activity change was 8.52%.
With `CSCCC(=O)N1CCCC(CNC(=O)c2ccccc2Cl)C1` (stereo not drawn) the figure was 27.1%.
With `COC(=O)[C@H](Cc1ccccc1)NC(=O)Nc1ccc(S(N)(=O)=O)cc1` the figure was 9.1%.
Then `Nc1nc(NCc2ccccc2)n(-c2ccccc2)n1`, with 4.19%; and `Cc1cccc(NC(=O)Nc2ccc3c(c2)OCO3)n1`, with -14.3%.
In the case of `CC(C)Nc1nc(NCCOc2ccccc2Cl)c2sccc2n1`, the activity change was -90.6% (active).
With `O=C(NCC1CCCCC1)c1cc(S(=O)(=O)N2CCCCC2)ccc1N1CCOCC1` the figure was -0.256%.
Regarding `COc1ccc(Nc2nc(NCc3ccco3)nc(N/N=C/c3ccccc3Cl)n2)cc1`, the activity change is -12.1%.
With `Cc1nc(C(F)(F)F)ccc1C(=O)N1CCC1(C)C(=O)NS(=O)(=O)c1ccc(F)cc1F` (stereo not drawn), the activity change is 20.5%.
With `O=C(NC1CCCC1)C1c2ccccc2OCC(=O)N1CC(F)(F)F` (stereo not drawn) the figure was 35.1%; with `C[C@H]1CN([C@@H](C)CO)C(=O)CCCn2cc(nn2)CO[C@@H]1CN(C)S(=O)(=O)c1cccs1`, 7.03%; with `CN1CCOC1c1ccc(C2OCCN2C)cc1` (stereo not drawn), 5.1%.
With `O=C(Cc1ccc(S(=O)(=O)N2CCOCC2)s1)Nc1ccc(Br)c(C(F)(F)F)c1` the figure was -61% (active); with `COc1cc(C(=S)NC2CCCCC2)ccc1O`, 5.59%; with `Cc1ccc(Nc2cc(C)nc3c(C)ccc([N+](=O)[O-])c23)cc1`, -61.1% (active).
With `Cc1nc2ccccc2c(C(=O)O)c1-c1ccccn1` the figure was 12.8%; with `Cc1cccc(C)c1NC(=O)COC(=O)c1ccccc1O`, 12.4%.
For the molecule `O=C(Nc1ccc2c(c1)[C@@H]1C[C@@H](CC(=O)N3CCCCC3)O[C@@H](CO)[C@@H]1O2)NC1CCCCC1`, the activity change was 7.94%.
Take `O=C(COC(=O)c1cnc(Cl)c(Cl)c1)NCc1ccco1`: the activity change was 10%.
With `CCCCC(C(=O)OCC(=O)c1ccc(OC)cc1)N1C(=O)c2ccccc2C1=O` (stereo not drawn) the figure was -57.4% (active); with `O=C(Cc1ccc(F)cc1)N1CCN=C1SCc1cccc([N+](=O)[O-])c1`, 26.2%; with `O=S(=O)(c1ccc(F)cc1)N1CCN(Cc2ccccc2C(F)(F)F)CC1`, 8.37%.
Then `COc1cccc(OC)c1C(=O)N1CCN(Cc2ccccc2F)CC1`, with -14.9%; and `COc1ccc(C2NC(=O)c3ccccc3N2)cc1` (stereo not drawn), with -24.2%; and `O=c1[nH]c(CCl)nc2cc(-c3ccc(Cl)cc3)sc12`, with -93.8% (active).
Regarding `COc1ccc(Nc2cc(Sc3ccc(OC)cc3)ncn2)cc1`, the activity change was -73.2% (active).
With `COc1ccc(C(=O)COC(=O)c2nn(C)c(=O)c3ccccc23)c(OC)c1` the figure was -0.449%; with `Cc1cccc(C)c1NC(=O)CN(C)C(=O)CCC(=O)c1ccccc1`, -6.47%.
Then `Cc1ccc(Nc2nc(N)nc(CN3CCN(Cc4ccccc4)CC3)n2)cc1Cl`, with 0%; and `COc1ccc(OC)c(C(=O)NC(CC(N)=O)c2ccc(N3CCC(N4CCCCC4)CC3)c([N+](=O)[O-])c2)c1` (stereo not drawn), with 13.4%; and `COc1ccc(CC(NC(C)=O)C(=O)NC2CCN(C(=O)c3ccc(Cl)cc3)CC2)cc1` (stereo not drawn), with 23.6%.
Then `CSCCC(NC(=O)c1ccccc1)C(=O)N1CCN(Cc2ccc(Cl)cc2)CC1` (stereo not drawn), with -78.1% (active).
For the molecule `O=C1NC[C@@H](CCCCN2CCN(CCc3ccc(O)cc3)C(=O)C2=O)N(CC2CCCCC2)C1=O`, the activity change is 24.5%.
With `CCCCCCCCn1c2c(c(=N)c3c1CCC3)CCCC2` the figure was -89.8% (active); with `COc1cccc(CN(C)C(=O)CC23CC4CC(CC(C4)C2)C3)c1OC`, -55.8% (active).
`CS(=O)(=O)c1sc(C(=O)NC(=S)Nc2ccc(OC(F)(F)F)cc2)c2c1C=CCC2`: the activity change was 21.9%.
With `O=C(CSc1cccc[n+]1[O-])c1ccc(-c2ccccc2)cc1` the figure was 31.4%.
Consider `COC(=O)c1sc2[nH]c(=S)n(N)c(=O)c2c1C`, for which the activity change was 6.13%.
With `Cc1cccc(CC2(O)C(=O)Nc3ccccc32)n1` (stereo not drawn) the figure was 12.5%; with `CCCCn1c(N)c(N(CCC(C)C)C(=O)COC(=O)c2cccnc2OCC)c(=O)[nH]c1=O`, -17.5%; with `CC(C)NC(=O)N1Cc2cc(C(=O)NCC(F)(F)F)nc(-c3cccc(-c4cc5ccccc5o4)c3)c2[C@@H]1CCO`, -22.8%.
As to `Cc1onc(C(=O)Nc2ccc3c(c2)OCO3)c1[N+](=O)[O-]`, the activity change was -7.05%.
Turning to `CN(C)CCNC(=O)/C(=C/c1cccc([N+](=O)[O-])c1)NC(=O)c1ccccc1`, the activity change was -4.01%.
Then `Cc1cc(Nc2ccc(N3CCOCC3)cc2)c2cccc(C)c2n1`, with -91.7% (active).
